The source made the active and inactive calls. Unless noted, no rule for the calls is given here.
Columns and labels:
[1] = test system: Wnt5a (protein binding on small-molecule microarray); test: small molecules binding Wnt5a protein – biophysical, small-molecule microarray, 635/667 nm fluorescence, primary screen (AID 1142); settings: 635 nm fluorescence, higher = more signal;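 also: fluorescence read at 667 nm with signal to noise per printed feature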
[2] = ATP-based viability of Huh7 replicon cells – cell-based, CellTiter-Glo luminescence, basal, 48 h, cytotoxicity control for HCV replication inhibitor project, primary screen (AID 1143); settings: higher = more signal, called active from +8 up or from −8 down;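 also: Huh7 hepatoma cells carrying a hepatitis C replication reporter with no stimulus; test concentration not given here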
[3] = Pseudomonas biofilm growth suppression – PAO1 strain, BacTiter-Glo luminescence, LB-PBS, primary screen (AID 1144); settings: P. aeruginosa PAO1 biofilm, 12 h, higher = more signal
[4] = basal CRE-LacZ reporter activity in PC12 – cell-based, unstimulated, primary screen (AID 1145); settings: no forskolin, luminescence, 4.5 h, higher = more signal, called active from +8 up or from −8 down
[5] = forskolin-driven CRE-LacZ activity in PC12 – cell-based, CRE-LacZ reporter, forskolin-stimulated, primary screen (AID 1146); settings: luminescence, 4.5 h, higher = more signal, called active from +8 up or from −8 down;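 also: PC12 cells with 6xCRE LacZ reporter stimulated by forskolin 10 µM; beta-galactosidase reporter signal reflecting CREB driven transcription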
[6] = target: Streptavidin (Streptomyces avidinii) (UniProt P22629); test: compounds binding control protein streptavidin – biophysical, small-molecule microarray, 635/667 nm fluorescence, artefact control for SMM compound annotation, primary screen (AID 1147); settings: higher = more signal;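 also: signal reflects streptavidin binding to arrayed compounds as a control protein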
[7] = probe aInhba binding on compound microarray – biochemical, small-molecule microarray, 635/667 nm fluorescence, primary screen (AID 1148); settings: higher = more signal;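 also: score merges 667nm spot fluorescence with signal-to-noise for antibody binding to printed compounds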
[8] = target: Torsin-1A (Homo sapiens) (UniProt O14656); test: TOR1A wild-type binding on microarray – cell lysate, small-molecule microarray, lysate, 635/667 nm, primary screen (AID 1149); settings: COS7 hTOR1A-WT lysate, 635 nm fluorescence, higher = more signal
[9] = target: Torsin-1A (Homo sapiens) (UniProt O14656); test: torsin A mutant lysate binding on microarrays – cell lysate, small-molecule microarray, COS7 lysate, 635/667 nm fluorescence, primary screen (AID 1150); settings: COS7 hTOR1A mutant lysate, 635 nm fluorescence, higher = more signal;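 also: score pools 667 nm emission and signal to noise measuring lysate protein binding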
[10] = test system: Sonic hedgehog protein (Shh); test: Sonic hedgehog microarray binding compounds – biochemical, small-molecule microarray, 635/667 nm fluorescence, primary screen (AID 1151); settings: 635 nm fluorescence, higher = more signal;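 also: Shh protein binding to compounds spotted on small-molecule microarray slides; score combines spot fluorescence intensity with signal-to-noise across triplicate slides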
[11] = optical density shifts of acrAB sulA E. coli – strain DRC41, OD650, 48 h, E. coli filamentation inducer project, primary screen (AID 1152); settings: higher = more signal, called active from +8 up or from −8 down;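 also: E. coli MC1000 strain DRC41 lacking acrAB efflux pump and sulA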
[12] = probe aLefty1 binding on compound microarray – biochemical, small-molecule microarray, 635/667 nm fluorescence, primary screen (AID 1153); settings: higher = more signal;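 also: score merges spot fluorescence with signal-to-noise ratio from the scanned slide images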
[13] = plasmodial surface anion channel blockers, osmotic lysis – cell-based, P. falciparum Indochina, OD700, 1 h, primary screen (AID 1154); settings: P. falciparum Indochina infected RBC osmotic lysis, higher = more signal, called active from +8 up or from −8 down
[14] = plasmodial surface anion channel blockers, osmotic lysis – cell-based, P. falciparum Indochina, OD700, 2 h, primary screen (AID 1155);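 also: lysis reports solute entry through the parasite surface anion channel PSAC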; settings: P. falciparum Indochina infected erythrocytes, higher = more signal, called active from +8 up or from −8 down
[15] = changes in parasitized red cell lysis, either direction – P. falciparum Indochina, OD700, 3 h, PSAC antagonist project, primary screen (AID 1156); settings: P. falciparum-infected erythrocytes, osmotic lysis, higher = more signal, called active from +8 up or from −8 down
[16] = plasmodial surface anion channel blockers, osmotic lysis – cell-based, P. falciparum Indochina, OD700, 18 h, primary screen (AID 1157); settings: P. falciparum Indochina infected erythrocytes, osmotic lysis OD700, 18 h; higher = more signal, called active from +8 up or from −8 down
[17] = S6 kinase pathway phospho-S6 level changes – cell-based, A549, cytoblot, luminescence, serum-stimulated, primary screen (AID 1158); settings: 5 h, higher = more signal;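 also: serum-stimulated A549 lung adenocarcinoma cells; signal is phosphorylated S6 detected by cytoblot immunostaining with HRP secondary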
[18] = target: NADPH oxidase 2 (Homo sapiens) (UniProt P04839); test: compounds shifting NOX2 Amplex Red fluorescence – cell-based, HEK293-NOX2, PMA-stimulated, NOX inhibitor project, primary screen (AID 1159); settings: 45 min, higher = more signal, called active from +8 up or from −8 down; also: test concentration not given here
[19] = target: NADPH oxidase 4 (Homo sapiens) (UniProt Q9NPH5); test: compounds shifting NOX4 Amplex Red fluorescence – cell-based, HEK293-NOX4, tetracycline-induced, NOX inhibitor project, primary screen (AID 1160); settings: HEK293-NOX4, Amplex Red H2O2 fluorescence, 45 min; higher = more signal, called active from +8 up or from −8 down
[20] = target: NADPH oxidase 5 (Homo sapiens) (UniProt Q96PH1); test: compounds shifting NOX5 Amplex Red fluorescence – cell-based, HEK293-NOX5, NOX inhibitor project, primary screen (AID 1161); settings: HEK293-NOX5, ionomycin, 45 min, higher = more signal
Chain of NADPH oxidase 5 (Homo sapiens) (Q96PH1 whole entry, looked up): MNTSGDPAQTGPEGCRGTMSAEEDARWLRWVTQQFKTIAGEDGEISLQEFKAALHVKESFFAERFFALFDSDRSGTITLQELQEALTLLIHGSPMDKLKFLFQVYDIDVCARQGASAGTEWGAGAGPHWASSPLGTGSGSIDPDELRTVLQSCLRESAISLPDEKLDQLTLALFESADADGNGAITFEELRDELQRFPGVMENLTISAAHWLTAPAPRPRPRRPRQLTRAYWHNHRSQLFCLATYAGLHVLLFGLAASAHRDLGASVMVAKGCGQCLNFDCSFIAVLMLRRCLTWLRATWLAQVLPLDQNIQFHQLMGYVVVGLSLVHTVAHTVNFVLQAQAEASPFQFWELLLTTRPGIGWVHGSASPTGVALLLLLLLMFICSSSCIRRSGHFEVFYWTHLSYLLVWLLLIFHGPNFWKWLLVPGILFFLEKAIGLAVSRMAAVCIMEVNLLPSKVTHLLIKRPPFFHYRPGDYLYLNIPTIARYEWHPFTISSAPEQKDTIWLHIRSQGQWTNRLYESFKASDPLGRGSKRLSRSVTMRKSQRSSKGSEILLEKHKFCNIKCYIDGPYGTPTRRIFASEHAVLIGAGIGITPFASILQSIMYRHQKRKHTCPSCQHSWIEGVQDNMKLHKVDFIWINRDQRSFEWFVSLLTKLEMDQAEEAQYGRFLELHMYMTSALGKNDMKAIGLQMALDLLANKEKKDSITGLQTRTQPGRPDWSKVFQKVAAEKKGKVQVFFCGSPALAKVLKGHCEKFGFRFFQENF

Chain of NADPH oxidase 4 (Homo sapiens) (Q9NPH5 whole entry, looked up): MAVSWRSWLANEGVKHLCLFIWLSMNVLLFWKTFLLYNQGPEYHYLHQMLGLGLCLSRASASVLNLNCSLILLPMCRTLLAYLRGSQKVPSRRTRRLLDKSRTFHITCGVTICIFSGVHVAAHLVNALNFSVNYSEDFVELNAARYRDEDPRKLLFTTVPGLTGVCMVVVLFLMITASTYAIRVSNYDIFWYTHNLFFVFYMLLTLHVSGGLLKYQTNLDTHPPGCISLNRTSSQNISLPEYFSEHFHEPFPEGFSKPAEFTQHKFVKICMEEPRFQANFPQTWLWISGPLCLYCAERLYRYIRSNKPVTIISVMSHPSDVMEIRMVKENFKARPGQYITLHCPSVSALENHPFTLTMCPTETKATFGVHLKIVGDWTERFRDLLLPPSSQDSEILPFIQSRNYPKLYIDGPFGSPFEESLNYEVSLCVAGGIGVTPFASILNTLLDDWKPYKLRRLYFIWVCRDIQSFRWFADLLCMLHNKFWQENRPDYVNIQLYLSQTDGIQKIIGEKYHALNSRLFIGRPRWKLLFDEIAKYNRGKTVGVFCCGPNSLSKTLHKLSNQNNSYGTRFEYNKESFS
Chain of Torsin-1A (Homo sapiens) (O14656 whole entry, looked up): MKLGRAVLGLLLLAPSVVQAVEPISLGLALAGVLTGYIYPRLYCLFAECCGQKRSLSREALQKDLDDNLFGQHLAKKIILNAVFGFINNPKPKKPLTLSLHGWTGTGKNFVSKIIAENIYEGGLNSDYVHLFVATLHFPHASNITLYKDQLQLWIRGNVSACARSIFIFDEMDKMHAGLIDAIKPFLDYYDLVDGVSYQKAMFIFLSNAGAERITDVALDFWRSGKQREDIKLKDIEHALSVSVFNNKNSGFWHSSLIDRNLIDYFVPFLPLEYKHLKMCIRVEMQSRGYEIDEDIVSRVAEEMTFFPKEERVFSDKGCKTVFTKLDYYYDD
Chain of NADPH oxidase 2 (Homo sapiens) (P04839 whole entry, looked up): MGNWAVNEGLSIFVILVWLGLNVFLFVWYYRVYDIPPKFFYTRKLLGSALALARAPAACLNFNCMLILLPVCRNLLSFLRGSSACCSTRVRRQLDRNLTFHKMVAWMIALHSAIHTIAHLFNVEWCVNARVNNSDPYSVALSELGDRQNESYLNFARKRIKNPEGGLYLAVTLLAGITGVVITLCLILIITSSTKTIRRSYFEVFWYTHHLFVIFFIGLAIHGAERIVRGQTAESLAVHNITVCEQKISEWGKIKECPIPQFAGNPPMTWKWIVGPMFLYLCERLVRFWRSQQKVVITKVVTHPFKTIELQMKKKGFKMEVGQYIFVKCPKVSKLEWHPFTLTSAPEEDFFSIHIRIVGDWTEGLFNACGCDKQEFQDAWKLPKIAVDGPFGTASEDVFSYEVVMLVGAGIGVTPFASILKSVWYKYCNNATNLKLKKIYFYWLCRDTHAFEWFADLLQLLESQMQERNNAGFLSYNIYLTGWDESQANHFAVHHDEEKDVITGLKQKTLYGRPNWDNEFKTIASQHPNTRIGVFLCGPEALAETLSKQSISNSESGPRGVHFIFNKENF
Chain of Streptavidin (Streptomyces avidinii) (P22629 whole entry, looked up): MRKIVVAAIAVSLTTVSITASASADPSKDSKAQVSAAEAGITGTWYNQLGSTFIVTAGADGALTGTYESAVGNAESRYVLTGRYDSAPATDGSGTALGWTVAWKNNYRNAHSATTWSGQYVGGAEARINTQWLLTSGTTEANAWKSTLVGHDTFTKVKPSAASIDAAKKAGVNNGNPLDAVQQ

| Structure (SMILES) | composite z-score [1] | z-score [2] | z-score [3] | z-score [4] | z-score [5] | composite z-score [6] | composite z-score [7] | composite z-score [8] | composite z-score [9] | composite z-score [10] | z-score [11] | composite z-score [12] | z-score [13] | z-score [14] | z-score [15] | z-score [16] | z-score [17] | z-score [18] | z-score [19] | z-score [20] |
| --- | --- | --- | --- | --- | --- | --- | --- | --- | --- | --- | --- | --- | --- | --- | --- | --- | --- | --- | --- | --- |
| CCCC[C@H]1OB(O)C[C@H]2C1=C(C)C[C@H]1C(=O)N(C)C(=O)[C@H]12 | 0.224 | 0.0813 (inactive) | -0.0729 (inactive) | -0.237 (inactive) | 1.23 (inactive) | -0.174 | -0.0221 | 0.697 | -0.102 | 0.948 | -0.908 (inactive) | -0.147 | 0.39 (inactive) | -0.123 (inactive) | -0.974 (inactive) | 0.0834 (inactive) | 0.292 | -0.76 (inactive) | 0.332 (inactive) | -0.235 |
| COCCNC(=O)OCC1CCCC2(CC(OC(=O)NCCc3ccc(F)cc3)CC(CCC(=O)N[C@@H](C)C(=O)OC)O2)O1 (stereo not given in full) | 0.156 | -0.126 (inactive) | 0.252 (inactive) | 0.374 (inactive) | -0.448 (inactive) | 0.753 | -0.128 | 0.267 | -0.0343 | 1.09 | 0.622 (inactive) | 0.0547 | -0.577 (inactive) | -0.61 (inactive) | 0.958 (inactive) | 0.565 (inactive) | 0.672 | 0.769 (inactive) | 0.948 (inactive) | 0.232 |
| CC(C)C[C@@H]1NC(=O)[C@H]2C[C@@H](C(=O)NCCCCCCN(C)C)[C@@H](c3cccc(OCCO)c3)N2C1=O | 0.726 | 0.069 (inactive) | -0.402 (inactive) | 0.0124 (inactive) | -0.995 (inactive) | -0.305 | -0.0317 | 1.22 | 1.32 | 2.13 | -0.054 (inactive) | 0.0816 | 4.3 (inactive) | 0.594 (inactive) | 1.04 (inactive) | 0.154 (inactive) | 0.0695 | 1.77 (inactive) | 1.07 (inactive) | 1.84 |
| COC(=O)CC=C[C@@H](C)[C@@H](C=NO[C@@H](C)c1cc(-c2c(C)cc(C)cc2C)no1)OC | -0.828 | -2.12 (inactive) | -0.726 (inactive) | 2.71 (inactive) | -0.254 (inactive) | -0.432 | -0.249 | -2.2 | -2.18 | -1.46 | -1.45 (inactive) | 0.0004 | 3.39 (inactive) | -0.032 (inactive) | 0.505 (inactive) | -1.37 (inactive) | 2.15 | -1.04 (inactive) | -0.771 (inactive) | -3.87 |
| C/C=C\[C@@H](NCc1ccccc1Br)[C@@H](O)Cc1ccccc1 | -0.771 | -5.43 (inactive) | 0.541 (inactive) | 0.857 (inactive) | 0.567 (inactive) | -0.838 | -0.153 | 0.0908 | -0.27 | -1.3 | -1.43 (inactive) | 0.0927 | -0.222 (inactive) | -1.35 (inactive) | 0.0141 (inactive) | -2.52 (inactive) | 0.365 | -0.239 (inactive) | -1.49 (inactive) | -2.69 |
| COc1ccccc1CN1C(=O)c2ccccc2[C@@]2(Cc3ccccc3N(C(C)C)C2=O)[C@@H]1c1ccc(CO)cc1 | -0.458 | -1.84 (inactive) | -0.205 (inactive) | -0.179 (inactive) | -0.335 (inactive) | -0.213 | -0.0695 | -1.25 | 0.373 | -0.147 | 1.74 (inactive) | 0.0371 | 0.0937 (inactive) | -0.756 (inactive) | -0.964 (inactive) | -0.876 (inactive) | 1.79 | -0.437 (inactive) | 0.215 (inactive) | 1.04 |
| O=C1[C@H]2[C@H]3[C@H](O)[C@H](O)CC(=NO[C@@H]4O[C@H](CO)[C@@H](O)[C@H](O)[C@H]4O)[C@@H]3CC[C@H]2C(=O)N1Cc1ccccc1 | -0.0389 | -0.435 (inactive) | 0.0971 (inactive) | -0.929 (inactive) | 0.488 (inactive) | -0.561 | 0.0925 | -0.333 | 0.409 | -0.37 | 0.755 (inactive) | -0.115 | 1.3 (inactive) | 0.893 (inactive) | 0.742 (inactive) | 0.475 (inactive) | 0.62 | 0.0811 (inactive) | 1.14 (inactive) | -0.0503 |
| COCCOC(=O)N1C(=O)[C@@]2(c3cc(C#CC4(O)CCCCCC4)ccc31)[C@H](c1ccc(OCCO)cc1)N1[C@H](c3ccccc3)[C@H](c3ccccc3)OC(=O)[C@H]1[C@@H]2C(=O)NC[C@H](O)c1ccccc1 | 0.524 | -5.42 (inactive) | -0.903 (inactive) | -0.61 (inactive) | 0.753 (inactive) | 0.246 | 0.0658 | 0.225 | 0.514 | 1.23 | 1.02 (inactive) | 0.43 | 2.18 (inactive) | 0.524 (inactive) | 0.735 (inactive) | -0.494 (inactive) | 1.47 | 1.79 (inactive) | 0.858 (inactive) | -1.31 |
